In the library only some 19% were active in any assay of this set; here they are far more common.
DT40 TDP1 no CPT: qHTS for Inhibitors of human tyrosyl-DNA phosphodiesterase 1 (TDP1): qHTS in cells in absence of CPT; DT40 Tdp1-/- hTDP1 cells, no CPT, ATP luminescence, 48 h; Potency, µM (top dose mostly 46.2 µM), inactives show at the top dose activity change, negative = growth inhibition, actives largely listed as inhibitors; 420,000 compounds, 15% hits; also: potency is read from the fitted curve at half-maximal effect; nearly all actives have a fitted effect of over 55% in size
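Chicken DT40 Tdp1-/- cells complemented with human TDP1, screened without camptothecin (DMSO vehicle only), 400 cells/well. Compounds pin-transferred, cells incubated at 37 °C for at least 48 hr. Growth read as ATP-dependent luminescence (CellTiter-Glo, 30 min at RT).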
HT1080-NT tox: kills 2HG-producing HT-1080-NT fibrosarcoma cells; HT-1080-NT fibrosarcoma viability, CellTiter-Glo ATP luminescence, 48 h; Potency, µM (titrated, usually from 46.1 µM), for inactives: top-dose activity, negative = less viability, hits mostly cytotoxic; 360,000 compounds, 1.6% hits; AID 686970;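 also: NT is the 2HG producing partner of a matched IDH1 knockdown line; potency is read from the fitted curve at half-maximal effect; 0% = DMSO-treated cells and -100% = media-only wells without cells; nearly all actives have a fitted effect of over 55% in size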
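HT-1080-NT; 750 cells/well; 5% FBS RPMI; 48 h compound, 37 degrees C; CellTiter-Glo luminescence; curve fitting and curve-class assignment.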
IL-1B inflam inh: inflammasome signaling inhibition, IL-1 beta readout. THP-1 LPS/ATP IL-1B secretion, AlphaLISA, 16 h; stronger effect = lower value. activity change, % at 57.5 µM. 360,000 compounds, 4.7% hits. AID 743279; in the data active = activity change below about -50%; inconclusive = mostly about -30% to -49%
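THP-1 cells pretreated 1 hr with compounds (up to 57.5 uM final), then stimulated with LPS (250 ng/mL final) plus ATP (1.25 mM final); secreted IL-1B measured by AlphaLISA after 16 hr, decreased signal indicating inhibition.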
TDP1 cell CPT: DT40-hTDP1 cell growth loss with CPT; chicken DT40 Tdp1-/-;hTDP1 cells + 20 nM CPT, ATP luminescence, 48 h; 420,000 compounds, 12% hits; Potency, µM (highest dose often 46.2 µM), inactives show at the top dose activity change, negative = growth inhibition, actives largely listed as inhibitors; also: potency is read from the fitted curve at half-maximal effect; nearly all actives have a fitted effect of over 55% in size
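Chicken DT40 Tdp1-/- cells complemented with human TDP1, 400 cells/well, exposed to compounds plus 20 nM camptothecin for at least 48 h at 37 C; viability read as ATP content by CellTiter-Glo luminescence.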
HT1080 IDH1KD tx: kills HT-1080 cells with IDH1 knockdown. HT-1080 IDH1 knockdown viability, ATP luminescence, 48 h. 360,000 compounds, 2% hits. AID 686971. Potency, µM (highest dose often 46.1 µM), inactives show top-dose activity, negative = toxicity, hits mostly cytotoxic;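 also: potency is read from the fitted curve at half-maximal effect; 0% = DMSO wells and -100% = cell-free medium wells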
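IDH1KD HT-1080 cells, 750/well, RPMI + 5% FBS; compound pinned after 2 h settling; 48 h, 37 °C; CellTiter-Glo luminescence; % activity normalised to DMSO and no-cell wells; curves fitted, classed by r2 and efficacy.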
The depositor's hits bear a star; ? = inconclusive; . = not tested or not shown; [ ] = another dose, or the depositor's remark. Unless noted, calls follow the shape of the dose curve; as a rule, active = well fitted curve in the direction sought with a large enough effect; inconclusive = small, poorly fitted or top-dose-only effect, or another doubt; inactive = no such curve, though single readings can be large; an effect the other way counts as inactive or inconclusive. Unless noted, % is scaled to controls: 0 for no effect and ±100 for the full control effect.

SMILES | DT40 TDP1 no CPT | HT1080-NT tox | IL-1B inflam inh | TDP1 cell CPT | HT1080 IDH1KD tx
CN1CCC(=NNc2ccc(S(=O)(=O)N3CCOCC3)cc2[N+](=O)[O-])CC1 | ? | 11% | -10 | -14% | 16%
O=c1c2ccccc2nc(CSc2nnnn2-c2ccccc2)n1-c1ccccc1Cl | ? | -23% | -3 | ? | ?
CCn1nc(C)c(/C=N/NC(=O)Cn2nc(C)cc2C)c1C | 5% | 16% | 22 | 11% | 17%
COc1cc(OC)c(NC(=O)NC(C)c2c(-n3cccc3)sc(C)c2C)cc1Cl (stereo unspecified) | -20% | . | . | -25% | .
CCN(CC)CCCN(C(=O)Cn1nnc(-c2ccc(OC)c(OC)c2)n1)C(C(=O)NC(C)(C)C)c1ccc(F)cc1 (stereo unspecified) | ? | -6% | 16 | ? | -1%
N#C/C(=C\c1ccc(OC(=O)c2ccc(Cl)s2)cc1)c1nc2ccccc2[nH]1 | ? | 5% | -3 | ? | 5%
Cc1ncoc1C(=O)N1CCc2c([nH]c3ccccc23)C1C1CCCCC1 (stereo unspecified) | -24% | -21% | -7 | ? | -17%
O=C(COC(=O)c1ccccc1C(=O)c1ccccc1)Nc1ccc(SC(F)F)cc1 | ? | -28% | -77* | ? | ?
CCOC(=O)c1c(C)[nH]c(C(=O)OCc2ccccc2)c1C | ? | 11% | -3 | -22% | -7%
O=c1cc(Nc2ccc3c(c2)OCCO3)[nH]c(=O)n1C1CCCCC1 | 16µM* | ? | 16 | 15µM* | ?
CC(C)CNC(=O)COC(=O)c1c2c(nc3ccccc13)/C(=C/c1cccs1)CC2 | 26µM* | -8% | 4 | ? | ?
Cc1sc2nc(C3CC3)nc(N3CCN(C(=O)c4ccc(Cl)cc4)CC3)c2c1C | 18µM* | -17% | -6 | ? | -24%
CCOC(=O)C1CCN(C(=O)CSc2n[nH]c(-c3ccc(F)cc3)n2)CC1 | -16% | . | . | -23% | .
CCCCN(C)S(=O)(=O)c1ccc(C(=O)Nc2sc3c(c2C(=O)OCC)CCN(C(C)C)C3)cc1 | 5.8µM* | . | . | 8.2µM* | .
N=c1n(CCO)c2ccccc2n1Cc1ccc(Cl)cc1 | 16µM* | -28% | -52* | 26µM* | -16%
O=C(COc1ccccc1[N+](=O)[O-])N/N=C/C=C/c1ccco1 | ? | 8% | 0 | -25% | 10%
CCc1ccc(C(O)(C(C)C)C(CN2CCOCC2)c2ccccc2)cc1 (stereo unspecified) | 16µM* | -3% | 0 | 16µM* | 0%
COc1ccc(CNc2ncnc3c2cnn3-c2ccc(C)c(C)c2)cc1 | -10% | . | . | -12% | .
CCCCN(CCCC)C(=S)N/N=C/c1c(C)[nH]n(-c2ccccc2)c1=O | 2.6µM* | ? | 92 | 2.1µM* | 6.5µM*
CN1CCN(c2ncc3nc(-c4cn(C)c5ccccc45)c(=O)n(C)c3n2)CC1 | 23µM* | . | . | 23µM* | .
COCCNC(=O)CCc1nnc(C2(c3ccc(Cl)cc3)CCC2)o1 | -7% | 11% | 14 | 16% | -2%
COc1ccc(C(=O)/C=C/c2ccc(OC)c(CN3CCOCC3)c2)cc1 | 23µM* | -4% | -100* | ? | ?
COc1ccccc1-c1noc(-c2ccc(N3CCOCC3)c([N+](=O)[O-])c2)n1 | 13µM* | . | . | 21µM* | .
O=C(Nc1ccc2c(c1)OCCO2)C(=O)NC1CC1 | -27% | 1% | -6 | -17% | -7%
CC1CC(C)CN(c2oc(-c3ccco3)nc2C#N)C1 (stereo unspecified) | 21µM* | -1% | -20 | 18µM* | -6%
SMILES | DT40 TDP1 no CPT | HT1080-NT tox | IL-1B inflam inh | TDP1 cell CPT | HT1080 IDH1KD tx
CN(Cc1ccccc1)C(=O)c1ccc(NC(=O)Cc2cccc(NC(=O)C3CCN(C(=O)C4CCCC4)CC3)c2)cc1 | ? | -3% | 27 | ? | -15%
COc1ccc(NC(=O)C(c2ccc(OC)cc2)n2c(=O)c(-c3cc4ccccc4[nH]3)nc3ccccc32)cc1 (stereo unspecified) | 13µM* | ? | 2 | 16µM* | -22%
O=C(CN1C(=O)NC2(CCCC2)C1=O)N1CCN(c2ccc(C(F)(F)F)cc2[N+](=O)[O-])CC1 | 8.2µM* | -6%[9.24 µM] | -8 | 13µM* | -1%
COc1cccc(OCC(=O)Nc2c3c(nn2-c2ccc(F)cc2)CS(=O)(=O)C3)c1 | -6% | 9% | -6 | 8% | 6%
CCc1nc2c(OCc3ccc(C(=O)OC)cc3)cccn2c1N(C)C(=O)c1ccc(C)cc1 | 18µM* | -5% | 20 | 23µM* | -26%
O=c1oc(C2(O)CCCCC2)cc2ccc(-c3ccc4[nH]ccc4c3)cc12 | ? | -6% | 21 | 12µM* | -18%
COc1ccc(/C=N/NC(=O)c2cccc([N+](=O)[O-])c2)cc1O | ? | -15% | 7 | -29% | -19%
COCCn1c(C)cc(O)c(C(c2ccccc2F)N2CCN(c3ccccc3)CC2)c1=O (stereo unspecified) | -19% | . | . | -21% | .
CC(C)(C)C1CCSC2=NCCC[C@]2(c2ccccc2)C1 (stereo partly specified) | 18µM* | -16% | -1 | ? | -25%
CCOC(=O)c1ccc(N=Cc2cnc(N)nc2N)cc1 | -20% | -14% | 9 | ? | -4%
CCOc1cccc(CN2CCCC(C(=O)Nc3ccc(-c4ccn[nH]4)cc3)C2)c1O (stereo unspecified) | -1% | 1% | 30 | ? | 2%
CCCCOC(=O)c1ccc(OC(=O)c2sc3ncn(Cc4ccccc4Cl)c(=O)c3c2C)cc1 | -26% | . | . | 0% | .
O=C(c1cccs1)N1CCCC(c2ccccc2)C1 (stereo unspecified) | 18µM* | 0% | -15 | 0% | -7%
N=c1n(Cc2ccccc2)c2ccccc2n1CC(O)c1ccco1 (stereo unspecified) | 23µM* | -22% | -22 | 21µM* | -4%
CCc1nc2ccc(C(=O)NCc3cc(OC)ccc3OC)cc2nc1CC | ? | . | . | 16µM* | .
COc1ccc(NS(=O)(=O)c2ccc(NC(=O)Cc3cccs3)cc2)cc1 | 15µM* | -14% | 8 | ? | -20%
Cc1cc2nc(-c3nnnn3Cc3ccccc3)c(=O)[nH]c2cc1C | 16µM* | -14% | -15 | ? | ?
COc1cc(NC(=O)c2noc3c2CC(C(C)(C)C)CC3)cc(OC)c1OC (stereo unspecified) | 16µM* | . | . | 21µM* | .
O=C(NCC(=O)N1CCCCCC1)c1ccc(Br)cc1 | -1% | 6% | 0 | 33% | -2%
CCOC(=O)c1c(C)n(-c2ccc(OC)cc2)c2ccc(OC(=O)COc3ccccc3)cc12 | 21µM* | . | . | ? | .
COc1ccc(N2CCN(C(CNC(=O)C(C)C)c3ccc4c(c3)OCO4)CC2)cc1 (stereo unspecified) | -16% | 14% | 3 | 0% | 4%
O=C1C/C(=C/NCc2ccccc2)C(=O)N1 | -9% | 0% | 17 | 2% | -7%
O=C(CCl)NC(Cc1ccccc1)c1ccccc1 (stereo unspecified) | 23µM* | ? | -95* | 15µM* | 16µM*
